Test results taken from ChEMBL document CHEMBL1961873, “Compounds: GSK PKIS; Assays: Nanosyn kinase panel” (2012).
Values joined by “and” are separate entries in the source; they are usually repeats but may differ in a detail not shown here. Identical values can stand only once.

Legend:
[1] = target: Serine/threonine-protein kinase PAK 6 (Homo sapiens) (UniProt Q9NQU5); settings: at 1 µM;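 also: values are mean percent inhibition of PAK6 kinase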
[2] = system: Tyrosine-protein kinase ABL1 (Homo sapiens), P00519 [E255K]; settings: at 0.1 µM
[3] = system: Tyrosine-protein kinase ABL1 (Homo sapiens), P00519 [E255K]; settings: at 1 µM
[4] = system: Tyrosine-protein kinase ABL1 (Homo sapiens), P00519 [H396P]; settings: at 0.1 µM
[5] = system: Tyrosine-protein kinase ABL1 (Homo sapiens), P00519 [H396P]; settings: at 1 µM
[6] = system: Tyrosine-protein kinase ABL1 (Homo sapiens), P00519 [M351T]; settings: at 0.1 µM
[7] = system: Tyrosine-protein kinase ABL1 (Homo sapiens), P00519 [M351T]; settings: at 1 µM
[8] = system: Tyrosine-protein kinase ABL1 (Homo sapiens), P00519 [Q252H]; settings: at 0.1 µM
[9] = system: Tyrosine-protein kinase ABL1 (Homo sapiens), P00519 [Q252H]; settings: at 1 µM
[10] = system: Tyrosine-protein kinase ABL1 (Homo sapiens), P00519 [T315I]; settings: at 0.1 µM
[11] = system: Tyrosine-protein kinase ABL1 (Homo sapiens), P00519 [T315I]; settings: at 1 µM
[12] = system: Tyrosine-protein kinase ABL1 (Homo sapiens), P00519 [Y253F]; settings: at 0.1 µM
[13] = system: Tyrosine-protein kinase ABL1 (Homo sapiens), P00519 [Y253F]; settings: at 1 µM
[14] = target: Tyrosine-protein kinase ABL1 (Homo sapiens) (UniProt P00519); settings: at 0.1 µM
[15] = target: Tyrosine-protein kinase ABL1 (Homo sapiens) (UniProt P00519); settings: at 1 µM
[16] = target: ALK tyrosine kinase receptor (Homo sapiens) (UniProt Q9UM73); settings: at 0.1 µM
[17] = target: ALK tyrosine kinase receptor (Homo sapiens) (UniProt Q9UM73); settings: at 1 µM
[18] = target: Tyrosine-protein kinase ABL2 (Homo sapiens) (UniProt P42684); settings: at 0.1 µM
[19] = target: Tyrosine-protein kinase ABL2 (Homo sapiens) (UniProt P42684); settings: at 1 µM
[20] = target: Tyrosine-protein kinase receptor UFO (Homo sapiens) (UniProt P30530); settings: at 0.1 µM;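 also: values are mean percent inhibition of AXL from the GSK PKIS screen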
Chain of Tyrosine-protein kinase receptor UFO (Homo sapiens) (P30530 whole entry): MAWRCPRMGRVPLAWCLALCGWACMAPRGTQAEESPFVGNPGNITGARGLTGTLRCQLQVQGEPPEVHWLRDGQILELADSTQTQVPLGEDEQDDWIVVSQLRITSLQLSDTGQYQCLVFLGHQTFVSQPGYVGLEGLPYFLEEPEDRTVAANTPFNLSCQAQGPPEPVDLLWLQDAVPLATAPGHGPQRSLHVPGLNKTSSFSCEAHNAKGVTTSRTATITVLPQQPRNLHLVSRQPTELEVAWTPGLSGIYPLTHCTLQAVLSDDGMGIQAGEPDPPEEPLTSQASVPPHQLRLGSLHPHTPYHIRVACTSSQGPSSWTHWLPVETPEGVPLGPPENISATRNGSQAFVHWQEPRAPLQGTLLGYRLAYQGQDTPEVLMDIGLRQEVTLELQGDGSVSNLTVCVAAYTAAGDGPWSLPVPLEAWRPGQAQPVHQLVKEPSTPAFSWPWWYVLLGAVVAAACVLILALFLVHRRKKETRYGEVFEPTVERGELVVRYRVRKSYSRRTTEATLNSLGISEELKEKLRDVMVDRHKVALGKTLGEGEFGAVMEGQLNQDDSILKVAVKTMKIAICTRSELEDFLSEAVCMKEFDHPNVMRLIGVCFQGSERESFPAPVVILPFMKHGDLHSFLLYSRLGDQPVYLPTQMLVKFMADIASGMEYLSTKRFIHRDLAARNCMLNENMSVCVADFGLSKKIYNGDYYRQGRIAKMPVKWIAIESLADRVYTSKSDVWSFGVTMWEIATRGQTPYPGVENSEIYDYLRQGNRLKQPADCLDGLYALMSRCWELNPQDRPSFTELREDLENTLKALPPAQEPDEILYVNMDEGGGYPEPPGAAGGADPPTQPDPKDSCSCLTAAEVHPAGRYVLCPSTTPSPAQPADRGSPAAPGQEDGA

Chain of Tyrosine-protein kinase ABL2 (Homo sapiens) (P42684 whole entry): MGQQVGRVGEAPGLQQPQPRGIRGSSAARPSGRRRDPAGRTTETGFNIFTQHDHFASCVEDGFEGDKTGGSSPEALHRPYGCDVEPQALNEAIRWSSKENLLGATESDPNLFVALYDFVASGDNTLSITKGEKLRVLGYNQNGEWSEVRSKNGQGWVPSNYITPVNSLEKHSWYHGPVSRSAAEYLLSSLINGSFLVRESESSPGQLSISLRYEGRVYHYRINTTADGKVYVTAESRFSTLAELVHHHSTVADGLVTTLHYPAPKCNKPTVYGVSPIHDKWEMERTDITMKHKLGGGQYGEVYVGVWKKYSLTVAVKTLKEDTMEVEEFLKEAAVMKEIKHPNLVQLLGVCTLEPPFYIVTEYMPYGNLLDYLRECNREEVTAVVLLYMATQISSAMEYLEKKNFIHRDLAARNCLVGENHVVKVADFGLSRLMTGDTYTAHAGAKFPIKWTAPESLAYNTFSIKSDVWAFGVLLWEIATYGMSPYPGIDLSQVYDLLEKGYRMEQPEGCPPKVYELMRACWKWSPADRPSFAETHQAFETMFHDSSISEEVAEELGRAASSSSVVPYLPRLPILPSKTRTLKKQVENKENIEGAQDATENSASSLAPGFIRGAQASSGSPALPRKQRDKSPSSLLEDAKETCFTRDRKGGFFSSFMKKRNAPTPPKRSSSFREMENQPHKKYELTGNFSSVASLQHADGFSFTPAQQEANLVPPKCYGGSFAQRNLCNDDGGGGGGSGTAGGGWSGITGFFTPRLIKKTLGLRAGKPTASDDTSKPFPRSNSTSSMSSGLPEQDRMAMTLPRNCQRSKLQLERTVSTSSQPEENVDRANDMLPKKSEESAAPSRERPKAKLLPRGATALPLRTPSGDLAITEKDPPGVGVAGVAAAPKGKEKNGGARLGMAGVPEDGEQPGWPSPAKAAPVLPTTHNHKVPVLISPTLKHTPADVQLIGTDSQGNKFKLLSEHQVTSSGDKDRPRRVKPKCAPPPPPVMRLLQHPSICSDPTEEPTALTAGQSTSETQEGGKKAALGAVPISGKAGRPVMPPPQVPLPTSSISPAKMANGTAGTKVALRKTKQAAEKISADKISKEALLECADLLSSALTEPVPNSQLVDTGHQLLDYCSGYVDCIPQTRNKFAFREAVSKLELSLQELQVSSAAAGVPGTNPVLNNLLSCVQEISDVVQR
Chain of Serine/threonine-protein kinase PAK 6 (Homo sapiens) (Q9NQU5 whole entry, looked up): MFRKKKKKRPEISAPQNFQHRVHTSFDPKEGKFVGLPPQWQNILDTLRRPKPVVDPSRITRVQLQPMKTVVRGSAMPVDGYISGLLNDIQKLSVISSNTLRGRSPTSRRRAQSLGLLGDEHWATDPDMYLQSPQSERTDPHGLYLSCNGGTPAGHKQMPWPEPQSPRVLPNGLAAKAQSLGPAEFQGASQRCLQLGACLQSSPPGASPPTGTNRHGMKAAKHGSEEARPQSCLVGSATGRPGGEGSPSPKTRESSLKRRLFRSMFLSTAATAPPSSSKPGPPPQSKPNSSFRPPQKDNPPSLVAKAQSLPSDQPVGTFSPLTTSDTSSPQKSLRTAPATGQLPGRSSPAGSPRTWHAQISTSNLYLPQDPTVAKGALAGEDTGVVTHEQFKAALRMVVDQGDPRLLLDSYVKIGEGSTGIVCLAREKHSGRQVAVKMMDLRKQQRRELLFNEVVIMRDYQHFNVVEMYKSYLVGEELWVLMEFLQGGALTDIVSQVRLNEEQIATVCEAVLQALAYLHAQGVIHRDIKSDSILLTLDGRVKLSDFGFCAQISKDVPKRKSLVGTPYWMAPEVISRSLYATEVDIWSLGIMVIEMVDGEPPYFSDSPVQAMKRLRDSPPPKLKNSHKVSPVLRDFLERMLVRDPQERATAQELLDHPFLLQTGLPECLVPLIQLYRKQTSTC
Chain of ALK tyrosine kinase receptor (Homo sapiens) (Q9UM73 19-1620 limits assumed): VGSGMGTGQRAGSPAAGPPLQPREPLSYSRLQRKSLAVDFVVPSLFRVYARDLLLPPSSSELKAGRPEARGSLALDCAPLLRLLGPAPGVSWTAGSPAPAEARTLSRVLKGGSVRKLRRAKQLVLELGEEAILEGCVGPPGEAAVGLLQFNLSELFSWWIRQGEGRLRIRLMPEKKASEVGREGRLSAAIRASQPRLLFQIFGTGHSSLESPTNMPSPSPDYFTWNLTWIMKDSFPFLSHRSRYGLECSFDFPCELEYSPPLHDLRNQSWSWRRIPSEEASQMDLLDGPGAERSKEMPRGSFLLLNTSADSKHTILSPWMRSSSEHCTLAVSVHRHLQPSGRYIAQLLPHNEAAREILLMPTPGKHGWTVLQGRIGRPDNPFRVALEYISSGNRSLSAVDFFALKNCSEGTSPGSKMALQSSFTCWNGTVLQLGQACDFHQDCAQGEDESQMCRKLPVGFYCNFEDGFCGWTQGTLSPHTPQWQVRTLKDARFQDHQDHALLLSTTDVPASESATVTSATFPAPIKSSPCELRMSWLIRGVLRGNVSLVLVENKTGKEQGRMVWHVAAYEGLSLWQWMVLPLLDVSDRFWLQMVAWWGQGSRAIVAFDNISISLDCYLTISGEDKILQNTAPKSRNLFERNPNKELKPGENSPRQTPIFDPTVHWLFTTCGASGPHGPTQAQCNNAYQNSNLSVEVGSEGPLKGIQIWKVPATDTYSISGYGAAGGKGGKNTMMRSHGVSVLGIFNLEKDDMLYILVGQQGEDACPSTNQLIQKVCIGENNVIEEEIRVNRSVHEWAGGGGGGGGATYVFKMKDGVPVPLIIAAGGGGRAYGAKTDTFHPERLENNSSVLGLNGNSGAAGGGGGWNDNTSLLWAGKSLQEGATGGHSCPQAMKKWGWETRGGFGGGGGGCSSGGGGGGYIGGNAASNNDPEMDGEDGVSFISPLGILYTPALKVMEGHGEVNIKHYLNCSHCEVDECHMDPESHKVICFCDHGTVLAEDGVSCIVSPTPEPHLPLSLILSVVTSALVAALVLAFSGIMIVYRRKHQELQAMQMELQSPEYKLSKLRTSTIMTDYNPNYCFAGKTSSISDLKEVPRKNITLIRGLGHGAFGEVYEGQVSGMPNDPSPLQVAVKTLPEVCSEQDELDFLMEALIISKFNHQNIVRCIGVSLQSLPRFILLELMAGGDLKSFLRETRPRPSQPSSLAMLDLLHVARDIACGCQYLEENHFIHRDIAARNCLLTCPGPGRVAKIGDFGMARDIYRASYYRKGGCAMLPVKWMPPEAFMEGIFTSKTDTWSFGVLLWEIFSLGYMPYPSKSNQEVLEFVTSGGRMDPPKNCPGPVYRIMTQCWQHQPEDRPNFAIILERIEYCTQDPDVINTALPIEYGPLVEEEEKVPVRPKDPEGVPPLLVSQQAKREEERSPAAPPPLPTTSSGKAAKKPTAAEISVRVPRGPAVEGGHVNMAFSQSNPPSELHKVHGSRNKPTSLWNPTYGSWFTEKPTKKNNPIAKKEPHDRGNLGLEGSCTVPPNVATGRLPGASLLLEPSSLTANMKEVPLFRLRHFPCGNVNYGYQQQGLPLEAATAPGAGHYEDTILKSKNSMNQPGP

Structure (SMILES): COC(=O)Nc1nc2ccc(Oc3ccc(NC(=O)Nc4cc(C(F)(F)F)ccc4F)cc3)cc2s1
- inhibition [1]: -8.13%
- inhibition [2]: 17.2%
- inhibition [3]: 66.8%
- inhibition [4]: 65.9%
- inhibition [5]: 92.3%
- inhibition [6]: 76.6%
- inhibition [7]: 93.3%
- inhibition [8]: 75.1%
- inhibition [9]: 91.4%
- inhibition [10]: 78.8%
- inhibition [11]: 92.6%
- inhibition [12]: 32.2%
- inhibition [13]: 75.7%
- inhibition [14]: 42.7%
- inhibition [15]: 79.8%
- inhibition [16]: 0.95%
- inhibition [17]: 6.26%
- inhibition [18]: 51.4%
- inhibition [19]: 73.6%
- inhibition [20]: 13.7%

Structure (SMILES): CS(=O)(=O)Nc1ccc(-c2cc(-c3ccccc3)cc(C(N)=O)c2N)cc1
- inhibition [1]: -8.25%
- inhibition [2]: 1.39%
- inhibition [3]: 2.13%
- inhibition [4]: 1.72%
- inhibition [5]: 3.82%
- inhibition [6]: 0.69%
- inhibition [7]: 2.62%
- inhibition [8]: 2.8%
- inhibition [9]: 3.07%
- inhibition [10]: 0.02%
- inhibition [11]: 0.72%
- inhibition [12]: 1.53%
- inhibition [13]: 2.93%
- inhibition [14]: 3.02%
- inhibition [15]: 7.08%
- inhibition [16]: 0.29%
- inhibition [17]: 2.13%
- inhibition [18]: 2.05%
- inhibition [19]: 7.11%
- inhibition [20]: -4.02%

Structure (SMILES): CNC(=O)c1sc(-n2cnc3cc(OC)c(OC)cc32)cc1OCc1ccccc1C(F)(F)F
- inhibition [1]: -4.28%
- inhibition [2]: 1.88%
- inhibition [3]: 9.07%
- inhibition [4]: 3.16%
- inhibition [5]: 10.5%
- inhibition [6]: 0.2%
- inhibition [7]: 6.66%
- inhibition [8]: 4.26%
- inhibition [9]: 7.88%
- inhibition [10]: 1.96%
- inhibition [11]: 4.16%
- inhibition [12]: 2.46%
- inhibition [13]: 10.3%
- inhibition [14]: 8.39%
- inhibition [15]: 17.2%
- inhibition [16]: 3.52%
- inhibition [17]: 5.76%
- inhibition [18]: 5.79%
- inhibition [19]: 13.2%
- inhibition [20]: -4.3%

Structure (SMILES): CS(=O)(=O)CCNCc1ccc(-c2ccc3ncnc(Nc4ccc(OCc5cccc(C(F)(F)F)c5)cc4)c3c2)o1
- inhibition [1]: -8.87%
- inhibition [2]: 0.33%
- inhibition [3]: 2.52%
- inhibition [4]: 3.55%
- inhibition [5]: 4.29%
- inhibition [6]: -0.21%
- inhibition [7]: 1.37%
- inhibition [8]: 3.36%
- inhibition [9]: 4.5%
- inhibition [10]: 1.82%
- inhibition [11]: 2.39%
- inhibition [12]: 2.96%
- inhibition [13]: 3.54%
- inhibition [14]: 6.46%
- inhibition [15]: 8.69%
- inhibition [16]: 3%
- inhibition [17]: 5.12%
- inhibition [18]: 4.21%
- inhibition [19]: 8.35%
- inhibition [20]: -6.74%

Structure (SMILES): COc1cc(N2CCN(C(C)C)CC2)ccc1Nc1nc(Nc2cccc3ncccc23)c2cc[nH]c2n1
- inhibition [1]: -4.19%
- inhibition [2]: 0.09%
- inhibition [3]: 0.59%
- inhibition [4]: 2.17%
- inhibition [5]: 3.86%
- inhibition [6]: 2.31%
- inhibition [7]: 3.99%
- inhibition [8]: 1.61%
- inhibition [9]: 3.51%
- inhibition [10]: 1.61%
- inhibition [11]: 0.12%
- inhibition [12]: 0.03%
- inhibition [13]: 2.91%
- inhibition [14]: 1.91%
- inhibition [15]: 9.59%
- inhibition [16]: 51.7%
- inhibition [17]: 86.3%
- inhibition [18]: 4.93%
- inhibition [19]: 8.07%
- inhibition [20]: 1.7%

Structure (SMILES): NC(=O)c1ccc2c(-c3ccnc(NCCCO)n3)c(-c3ccc(F)cc3)nn2c1
- inhibition [1]: -5.05%
- inhibition [2]: 4.7%
- inhibition [3]: 7.28%
- inhibition [4]: 6.27%
- inhibition [5]: 8.34%
- inhibition [6]: 3.9%
- inhibition [7]: 10.1%
- inhibition [8]: 5.67%
- inhibition [9]: 10.2%
- inhibition [10]: 2.91%
- inhibition [11]: 6.37%
- inhibition [12]: 7.28%
- inhibition [13]: 8.72%
- inhibition [14]: 4.37%
- inhibition [15]: 13.2%
- inhibition [16]: 3.18%
- inhibition [17]: 7.82%
- inhibition [18]: 4.85%
- inhibition [19]: 10.1%
- inhibition [20]: -6.77%

Structure (SMILES): CC(C)c1ccc(-c2cc(-c3c[nH]nc3-c3ccccn3)ccn2)cc1
- inhibition [1]: -0.86%
- inhibition [2]: 2.44%
- inhibition [3]: 17.2%
- inhibition [4]: 7.55%
- inhibition [5]: 40.1%
- inhibition [6]: 5.28%
- inhibition [7]: 38.5%
- inhibition [8]: 3.86%
- inhibition [9]: 21.4%
- inhibition [10]: 1.9%
- inhibition [11]: 0.44%
- inhibition [12]: 1.59%
- inhibition [13]: 22.1%
- inhibition [14]: 7.53%
- inhibition [15]: 45.5%
- inhibition [16]: 1.28%
- inhibition [17]: 3.08%
- inhibition [18]: 8.41%
- inhibition [19]: 16.6%
- inhibition [20]: -1.3%

Structure (SMILES): Fc1cccc(COc2ccc(Nc3ncncc3C#Cc3ccccc3)cc2Cl)c1
- inhibition [1]: -8.4%
- inhibition [2]: 3.27%
- inhibition [3]: 5.06%
- inhibition [4]: 3.58%
- inhibition [5]: 4.02%
- inhibition [6]: 0.94%
- inhibition [7]: 5.32%
- inhibition [8]: 4.91%
- inhibition [9]: 3.96%
- inhibition [10]: 4.11%
- inhibition [11]: 5.21%
- inhibition [12]: 2.86%
- inhibition [13]: 4.69%
- inhibition [14]: 4.16%
- inhibition [15]: 11.3%
- inhibition [16]: 2.52%
- inhibition [17]: 4.64%
- inhibition [18]: 3.23%
- inhibition [19]: 1.72%
- inhibition [20]: -5.96%

Structure (SMILES): OCCCNc1nccc(-c2c(-c3ccc(F)cc3)nn3cc(C(F)(F)F)ccc23)n1
- inhibition [1]: -2.02%
- inhibition [2]: 3.05%
- inhibition [3]: 3.11%
- inhibition [4]: 3.42%
- inhibition [5]: 3.33%
- inhibition [6]: 2.71%
- inhibition [7]: 3%
- inhibition [8]: 4.61%
- inhibition [9]: 3.52%
- inhibition [10]: 1.5%
- inhibition [11]: 1.6%
- inhibition [12]: 4.75%
- inhibition [13]: 4.88%
- inhibition [14]: 6.03%
- inhibition [15]: 11.5%
- inhibition [16]: 1.23%
- inhibition [17]: 2.86%
- inhibition [18]: 3.63%
- inhibition [19]: 7.2%
- inhibition [20]: -4.91%

Structure (SMILES): O=C(Nc1n[nH]c2nnc(-c3cccnc3)cc12)C1CC1
- inhibition [1]: -4.92%
- inhibition [2]: -1.11%
- inhibition [3]: 1.39%
- inhibition [4]: 0.14%
- inhibition [5]: 3.4%
- inhibition [6]: 2.2%
- inhibition [7]: 3.78%
- inhibition [8]: 0.59%
- inhibition [9]: 2.57%
- inhibition [10]: -0.5%
- inhibition [11]: 3.43%
- inhibition [12]: 0.48%
- inhibition [13]: 3.53%
- inhibition [14]: 3.47%
- inhibition [15]: 6.91%
- inhibition [16]: 0.19%
- inhibition [17]: 1.54%
- inhibition [18]: 0.77%
- inhibition [19]: 3.61%
- inhibition [20]: 0.08%

Structure (SMILES): CCS(=O)(=O)c1ccc(OC)c(Nc2ncc(-c3cccc(C(C)=O)c3)o2)c1
- inhibition [1]: 7.27%
- inhibition [2]: 15.3%
- inhibition [3]: 61.6%
- inhibition [4]: 19.3%
- inhibition [5]: 67.3%
- inhibition [6]: 20.5%
- inhibition [7]: 68.5%
- inhibition [8]: 30.4%
- inhibition [9]: 78%
- inhibition [10]: 2.67%
- inhibition [11]: 8.41%
- inhibition [12]: 25.4%
- inhibition [13]: 72.3%
- inhibition [14]: 13.4%
- inhibition [15]: 60.2%
- inhibition [16]: 2.32%
- inhibition [17]: 2.87%
- inhibition [18]: 13%
- inhibition [19]: 60.8%
- inhibition [20]: -3.14%

Structure (SMILES): CN1CCN(Cc2ccc(-c3cc4ncnc(Nc5ccc(OCc6cccc(F)c6)c(Cl)c5)c4s3)o2)CC1
- inhibition [1]: -4.15% and 3.43%
- inhibition [2]: 2.21% and 2.71%
- inhibition [3]: 7.15% and 8.4%
- inhibition [4]: 4.73% and 6.21%
- inhibition [5]: 14.3% and 18%
- inhibition [6]: 1.3% and 4.75%
- inhibition [7]: 14.7% and 17.9%
- inhibition [8]: 4.48% and 6.29%
- inhibition [9]: 16.1% and 20.9%
- inhibition [10]: 3.33% and 5.07%
- inhibition [11]: 16.3% and 19.7%
- inhibition [12]: 4.69% and 4.76%
- inhibition [13]: 12.2% and 15.9%
- inhibition [14]: 3.24% and 4%
- inhibition [15]: 9.31% and 11%
- inhibition [16]: 2.64% and 4.3%
- inhibition [17]: 8.37% and 11.1%
- inhibition [18]: 3.03% and 4.53%
- inhibition [19]: 5.38% and 10.7%
- inhibition [20]: -3.61% and -5.96%

Structure (SMILES): CC1(C)CC(n2cnc(-c3ccc(F)cc3)c2-c2ccnc(N)n2)CC(C)(C)N1
- inhibition [1]: -4.18%
- inhibition [2]: 1.94%
- inhibition [3]: 2.09%
- inhibition [4]: 0.18%
- inhibition [5]: 0.59%
- inhibition [6]: 2.43%
- inhibition [7]: 0.27%
- inhibition [8]: 0.65%
- inhibition [9]: 0.31%
- inhibition [10]: 1.92%
- inhibition [11]: 4.98%
- inhibition [12]: 8%
- inhibition [13]: 5.3%
- inhibition [14]: -0.56%
- inhibition [15]: 4.28%
- inhibition [16]: -0.41%
- inhibition [17]: 1.55%
- inhibition [18]: -1.89%
- inhibition [19]: 1.01%
- inhibition [20]: -0.07%
